In PubChem BioAssay (NCATS):
Inconclusive results are not listed. The source made the active and inactive calls. The call rests on the fitted dose curve; in most records, active means well fitted curve in the direction sought with a large enough effect; inconclusive means small, poorly fitted or top-dose-only effect, or another doubt; inactive means no such curve, though single readings can be large; an effect the other way counts as inactive or inconclusive.

How the values were obtained:
[1] = Quantitative highthroughput screen to assess conditional lethalithy of NOMO1 cells grown in RPMI1640 with untreated serum (RPMI+s) (AID 1963876); further: nearly all actives have a fitted effect of over 35% in size; further: potency means the concentration at half of the fitted maximal effect;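 on viability: 100% = DMSO wells and 0% = empty wells without cells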
In short: (§1)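 Each medium arm—HPLM with 10% dialyzed FBS, or RPMI1640 with 5 mM glucose and 10% untreated or dialyzed FBS—was screened against an 11-point, 3-fold compound titration for 48 h at 37 °C, with CellTiter-Glo luminescence as endpoint.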

[2] = Cellular viability qHTS for adrenocortical cancer (ACC) cell line NCI-H295R (AID 1963990); further: nearly all actives have a fitted effect of over 60% in size; further: potency means the concentration at half of the fitted maximal effect
In short: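 Luminescent ATP read-out (CellTiter-Glo, 20 min RT) after 48 h drug exposure of NCI-H295R cells; a titration up to 46 uM final. Data normalized to doxorubicin (100% inhibition) and DMSO (0%); 4-parameter fit gives IC50, max response.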

[3] = Quantitative highthroughput screen to assess conditional lethalithy of NOMO1 cells grown in RPMI1640 with dialyzed fetal bovine serum (RPMI+ds) (AID 1963877); further: nearly all actives have a fitted effect of over 30% in size; further: potency means the concentration at half of the fitted maximal effect;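 on viability: series mostly up to about 46 µM; 100% = DMSO control wells and 0% = empty wells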
In short: as §1

[4] = Quantitative highthroughput screen to assess conditional lethalithy of NOMO1 cells grown in Human Plasma-Like Medium with dialyzed fetal bovine serum (HPLM+ds) (AID 1963878); further: nearly all actives have a fitted effect of over 35% in size; further: potency means the concentration at half of the fitted maximal effect;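 on viability: 100% = DMSO wells and 0% = empty wells on each plate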
In short: as §1

[5] = Quantitative highthroughput screen to assess conditional lethalithy of P12 Ichikawa cells grown in Human Plasma-Like Medium with dialyzed fetal bovine serum (HPLM+ds) (AID 1963879); conditions: Potency: viability; further: nearly all actives have a fitted effect of over 35% in size; further: potency means the concentration at half of the fitted maximal effect; on viability: series mostly up to about 46 µM
In short: as §1

[6] = Quantitative highthroughput screen to assess conditional lethalithy of P12 Ichikawa cells grown in RPMI1640 with dialyzed fetal bovine serum (RPMI+ds) (AID 1963880); conditions: Potency: P12-Ichikawa viability; further: nearly all actives have a fitted effect of over 35% in size; further: potency means the concentration at half of the fitted maximal effect;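 on viability: 100% = DMSO wells and 0% = empty wells on each plate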
In short: as §1

[7] = Quantitative highthroughput screen to assess conditional lethalithy of P12 Ichikawa cells grown in RPMI1640 with untreated serum (RPMI+s) (AID 1963881); conditions: Potency: viability; further: nearly all actives have a fitted effect of over 35% in size; further: potency means the concentration at half of the fitted maximal effect;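 on viability: series mostly up to about 46 µM; 100% = DMSO wells and 0% = empty wells without cells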
In short: as §1

[8] = Quantitative highthroughput screen to assess conditional lethalithy of SEM cells grown in RPMI1640 with unreated serum (RPMI+s) (AID 1963883); further: nearly all actives have a fitted effect of over 35% in size; further: potency means the concentration at half of the fitted maximal effect;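 on viability: 100% = DMSO wells and 0% = empty wells without cells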
In short: as §1

[9] = Quantitative highthroughput screen to assess conditional lethalithy of SEM cells grown in Human Plasma-Like Medium with dialyzed fetal bovine serum (HPLM+ds) (AID 1963882); further: nearly all actives have a fitted effect of over 35% in size; further: potency means the concentration at half of the fitted maximal effect; on viability: series mostly up to about 46 µM
In short: as §1

[10] = Quantitative highthroughput screen to assess conditional lethalithy of SEM cells grown in RPMI1640 with dialyzed fetal bovine serum (RPMI+ds) (AID 1963884); further: nearly all actives have a fitted effect of over 35% in size; further: potency means the concentration at half of the fitted maximal effect;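 on viability: series mostly up to about 46 µM; 100% = DMSO control wells and 0% = empty wells without cells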
In short: as §1

[11] = Cellular viability qHTS for adrenocortical cancer (ACC) cell line SW-13 (AID 1963989); conditions: SW-13 ACC cells viability, CellTiter-Glo, 48 h; activity (max response): hits give low values;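 further: cells grown in serum-free medium with ITS supplement; on the % scale 0 is the no-effect control and ±100 the full control effect; nearly all actives have a fitted effect of over 65% in size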
In short: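 SW-13 cells in ITS-supplemented serum-free DMEM were plated overnight, then exposed for 48 h at 37C to compound titrations (up to 46 uM final). Viability was read by CellTiter-Glo luminescence; four-parameter logistic fits gave IC50 and efficacy.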

Cn1c2cc(S(C)=O)sc2c2cnn(Cc3cccc(N)c3)c(=O)c21 (configuration not stated)
inactive: Potency [1] | Potency [2]

Clc1ccc(Nc2nnc(Cc3ccncc3)c3ccccc23)cc1
inactive: Potency [3] | Potency [4] | Potency [5] | Potency [6] | Potency [7]

CC1CC2C3CCC4=CC(=O)C=C[C@]4(C)[C@@]3(F)[C@@H](O)C[C@]2(C)[C@@]1(O)C(=O)CO (some centres not stated)
inactive: Potency [3] | Potency [4]

O=C1NC(=O)[C@@H](c2cn3c4c(cccc24)CCC3)[C@H]1c1c[nH]c2ccccc12
active: Potency [1] 1.87 µM | Potency [5] 1.48 µM | Potency [7] 1.32 µM | Potency [8] 0.59 µM

O=C(O)CCC1CCC(c2cc(F)ccc2F)(S(=O)(=O)c2ccc(Cl)cc2)CC1 (configuration not stated)
inactive: Potency [9] | Potency [10] | activity (max response) [11] -1.6%
active: Potency [1] 1.48 µM | Potency [5] 8.33 µM | Potency [6] 14.8 µM | Potency [7] 9.35 µM

C#C[C@]1(O)CC[C@@H]2[C@@H]3CCc4cc(O)ccc4[C@H]3CC[C@@]21C
inactive: Potency [1]
active: Potency [6] 16.6 µM | Potency [9] 14.8 µM | Potency [10] 11.8 µM

CN[C@@H](C)C(=O)N[C@H]1CCCC[C@H]2CC[C@@H](C(=O)N[C@@H](c3ccccc3)c3cn(CCCCc4ccc(CCCCn5cc([C@@H](NC(=O)[C@@H]6CC[C@@H]7CCCC[C@H](NC(=O)[C@H](C)NC)C(=O)N76)c6ccccc6)nn5)cc4)nn3)N2C1=O
inactive: Potency [1] | Potency [5] | Potency [6] | Potency [7] | Potency [9] | activity (max response) [11] -2.95% | Potency [2]

Nc1nc2ccc(OC(F)(F)F)cc2s1
active: Potency [2] 20 µM
inactive: Potency [1] | Potency [9]

COc1cc2nc(N3CCN(C(=O)C4COc5ccccc5O4)CC3)nc(N)c2cc1OC (configuration not stated)
inactive: Potency [1] | Potency [6] | Potency [7] | Potency [9] | Potency [8] | Potency [10]

OCCN1C[C@H](O)[C@@H](O)[C@H](O)[C@@H]1CO
active: Potency [1] 0.105 µM | Potency [5] 2.64 µM | Potency [6] 2.96 µM
inactive: Potency [9] | Potency [8] | Potency [10]

CC(C)(C)[C@H](NC(=O)c1ccc(N)c(Cl)c1)C(=O)N1CCC[C@@H]1C(=O)N[C@H](C#N)CC(=O)O
inactive: viability [9] 112% [at 3.51 µM] | viability [8] 92.8% [at 3.51 µM] | viability [10] 105% [at 3.51 µM]
active: Potency [1] 0.105 µM | Potency [5] 0.372 µM | Potency [6] 1.05 µM

CCCNC(=O)[C@H]1O[C@H]1C(=O)N[C@H](C(=O)N1CCC[C@@H]1C(=O)OC)C(C)CC (some centres not stated)
active: Potency [1] 13.2 µM | Potency [6] 16.6 µM | Potency [7] 16.6 µM | Potency [9] 20.9 µM | Potency [8] 14.8 µM | Potency [10] 16.6 µM

O=S(=O)(N=Cc1c(O)ccc2ccccc12)c1cccs1
inactive: Potency [1] | Potency [6] | Potency [7] | Potency [10]
active: Potency [5] 16.6 µM

N#CC(=C(N)Sc1ccccc1N)C(C#N)=C(N)Sc1ccccc1N
inactive: Potency [1] | Potency [6] | Potency [7]

O=C1CN2Cc3c(ccc(Cl)c3Cl)N=C2N1
inactive: Potency [1] | Potency [9] | activity (max response) [11] 2.15% | Potency [2]

O=C1Nc2ccc(Cl)cc2C(C#CC2CC2)(C(F)(F)F)O1 (configuration not stated)
inactive: Potency [3] | Potency [4] | Potency [5] | Potency [9] | Potency [8]

C=CCc1cccc(C=NNC(=O)CN2CCN(Cc3ccccc3)CC2)c1O
active: Potency [3] 16.6 µM | Potency [4] 18.7 µM | Potency [5] 16.6 µM | Potency [6] 13.2 µM | Potency [7] 14.8 µM | Potency [9] 10.5 µM | Potency [10] 8.33 µM

Cc1nn(C)c2c1C(c1ccc(C(F)(F)F)cc1)C(C#N)=C(N)O2 (configuration not stated)
inactive: Potency [3] | Potency [4] | Potency [5] | Potency [6] | Potency [7] | activity (max response) [11] -18.7%

COc1cc(N2CCC(C(N)=O)CC2)ccc1Nc1nc(N)c(Cl)c(Nc2ccccc2S(=O)(=O)C(C)C)n1
active: Potency [3] 16.6 µM | Potency [4] 16.6 µM | Potency [5] 23.5 µM | Potency [6] 18.7 µM | Potency [7] 18.7 µM | Potency [9] 8.33 µM | Potency [8] 4.18 µM | Potency [10] 9.35 µM

NNCCc1ccccc1
inactive: Potency [3] | Potency [5] | Potency [6] | Potency [7] | activity (max response) [11] -8.17% | Potency [2]

CCC1=C[C@@H]2CN(C1)Cc1c([nH]c3ccccc13)[C@@](C(=O)OC)(c1cc3c(cc1OC)N(C)[C@@H]1[C@@](O)(C(=O)OC)[C@H](OC(C)=O)[C@]4(CC)C=CCN5CC[C@]31[C@@H]54)C2
active: Potency [3] 0.0743 µM | Potency [5] 0.0372 µM | Potency [7] 0.0209 µM | Potency [9] 0.059 µM | Potency [8] 0.0209 µM

COc1ccc(C=CC(=O)Nc2ccccc2C(=O)O)cc1OC
inactive: Potency [3] | Potency [5] | Potency [7] | Potency [9] | Potency [8]
